Giardia killer: Small Molecules that selectively kill Giardia lamblia: qHTS | activity change, % at 7.66 µM, hits read low | Giardia lamblia trophozoite viability | hit rate 0.15% among 340,000 | AID 540267, 2011; in the data active = activity change below about -80%; inconclusive = between about -30% and that limit;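 note: parasites exposed to compound for two days anaerobically before the ATP read; % is set by controls: 0 for no effect and ±100 for the full control effect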
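Luminescent ATP signal served as the viability read-out, measured 15-30 min after adding ATP detection reagent to trophozoites that had been incubated with compounds for 48 hrs at 37 deg C anaerobically at 100 cells/well.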
RORg inh: qHTS for inhibitors of ROR gamma transcriptional activity; Drosophila S2 Gal4-RORgamma UAS-luciferase reporter, 20 h; hit rate 5.4% among 310,000; Potency, µM (highest dose often 53.6 µM), for inactives: at the highest dose activity change, negative = inhibition, hits mostly inhibitors; note: potency is the fitted concentration of half-maximal effect; % is set by controls: 0 for no effect and ±100 for the full control effect; nearly all actives have a fitted effect of over 60% in size
Target sequence (P51450 whole entry, looked up, the tested form may be a part): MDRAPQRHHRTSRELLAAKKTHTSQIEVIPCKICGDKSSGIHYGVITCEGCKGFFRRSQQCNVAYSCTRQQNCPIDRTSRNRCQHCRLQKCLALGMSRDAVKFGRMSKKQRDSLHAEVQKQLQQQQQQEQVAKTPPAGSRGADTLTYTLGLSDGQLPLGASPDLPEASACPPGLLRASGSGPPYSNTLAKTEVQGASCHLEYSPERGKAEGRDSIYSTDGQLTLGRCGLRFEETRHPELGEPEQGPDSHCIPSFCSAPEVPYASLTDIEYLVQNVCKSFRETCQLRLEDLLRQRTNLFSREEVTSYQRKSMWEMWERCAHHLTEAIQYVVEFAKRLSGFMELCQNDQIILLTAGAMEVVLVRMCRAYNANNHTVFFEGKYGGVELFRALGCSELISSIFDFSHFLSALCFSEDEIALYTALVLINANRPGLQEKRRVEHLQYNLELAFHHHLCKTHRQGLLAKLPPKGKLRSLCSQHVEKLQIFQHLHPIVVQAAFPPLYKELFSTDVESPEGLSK
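Compounds are pin-transferred onto Drosophila Schneider cells expressing a copper-inducible Gal4–ROR gamma transactivation domain fusion. After 1 hr, copper sulfate is added to 700 uM final; luciferase is read 20 hr later.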
MCF10A rereplic: A quantitative high throughput screen for small molecules that induce DNA re-replication in MCF 10a normal breast cells | MCF 10A DNA re-replication, Hoechst nuclear intensity, 48 h | Potency, µM (series often up to 46.1 µM), for the others: at the top dose activity, positive = re-replication, hits mostly activators | AID 624296, 2012 | hit rate 2.9% among 350,000; note: potency is the fitted concentration of half-maximal effect; % of control where 0% means no effect; nearly all actives have a fitted effect of over 50% in size
Chronic BCR inh: qHTS Assay to Find Inhibitors of Chronic Active B-Cell Receptor Signaling; hit rate 0.05% among 340,000; ABC-DLBCL IkBa-CBG/CBR reporter, luminescence ratio, 4 h; Potency, µM (top dose mostly 46.1 µM), without a hit: top-dose activity change, negative = inhibition, most hits filed as inhibitors; active = well fitted inhibition curve with a large enough effect in the signal ratio, with a control signal flat, not every such curve was filed as active; inconclusive = small, poorly fitted or top-dose-only effect, or effect the other way, or a change in a side signal; the % refers to the signal ratio;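 note: potency is the fitted concentration of half-maximal effect; plate controls were basal doxycycline-induced cells for no effect and cells given 10 µM MG132 for full effect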
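TMD8 human ABC-DLBCL cells with doxycycline-inducible IκBα–green luciferase fusion and unfused red luciferase, in 0.5% FBS medium; compounds up to 46 uM, 4 h at 37C. Green/red luminescence ratio, filter-overlap corrected, fitted to concentration-response curves.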
Gal4-VP16 FLuc: VP16 counterscreen qHTS for inhibitors of ROR gamma transcriptional activity | hit rate 3.5% among 310,000 | Drosophila S2 Gal4-VP16 UAS-luciferase, luminescence, 20 h | Potency, µM (titrated, usually from 53.6 µM), for the others: top-dose activity, negative = inhibition, usual class: inhibitors;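 note: Gal4-VP16 expression switched on by copper sulfate through the metallothionein promoter; potency is the fitted concentration of half-maximal effect; % is set by controls: 0 for no effect and ±100 for the full control effect; nearly all actives have a fitted effect of over 50% in size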
SW480 rereplic: A quantitative high throughput screen for small molecules that induce DNA re-replication in SW480 colon adenocarcinoma cells | SW480 DNA re-replication, Hoechst DNA content imaging, 48 h | Potency, µM (top dose mostly 46.1 µM), inactives show at the top dose re-replication activation, most hits filed as activators | hit rate 1.8% among 340,000 | AID 624297, 2012; note: potency is the fitted concentration of half-maximal effect; % of control where 0% means no effect; nearly all actives have a fitted effect of over 55% in size
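Readout is total intensity of Hoechst-stained nuclei, excited at 405 nm and collected at 500-530 nm. Compound treatment lasted 48 hr at 37 C in 5% CO2 before staining.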
* hit, by the source's call; ? = inconclusive; . = no result shown. Most compounds without a hit are left out; they make up all but 8.3% or so of the library. Unless noted, calls come from the whole dose curve; as a rule, active = well fitted curve in the direction sought with a large enough effect; inconclusive = small, poorly fitted or top-dose-only effect, or another doubt; inactive = no such curve, though single readings can be large; an effect the other way counts as inactive or inconclusive.

SMILES | Giardia killer | RORg inh | MCF10A rereplic | Chronic BCR inh | Gal4-VP16 FLuc | SW480 rereplic
CC1C=CC=CC=CC=CC=CC=CC=CC(OC2OC(C)C(O)C(N)C2O)CC2OC(O)(CC(O)CC(O)C(O)CCC(O)CC(O)CC(=O)OC(C)C(C)C1O)CC(O)C2C(=O)O (stereo not drawn) | -5.2 | . | 3.26µM* | . | . | 6.51µM*
O=[N+]([O-])c1cc(/C=N/Nc2nc(N3CCCCC3)nc(N3CCCCC3)n2)ccc1O | ? | -8.5% | 4.9% | ? | -8.9% | 2.5%
COc1ccc2ccccc2c1/C=N/NC(=S)Nc1cc(S(=O)(=O)N2CCOCC2)ccc1N1CCOCC1 | -3.6 | 2.82µM* | ? | -6.4% | 10µM* | ?
CSCCC(NS(=O)(=O)c1ccc2[nH]c(=O)c(=O)[nH]c2c1)C(=O)O (stereo not drawn) | 21.2 | 13.5% | -0.5% | 4.5% | 3.7% | -0.8%
COC(=O)C1=C(C)N(Cc2ccccc2)C(=S)N[C@H]1c1cccc(F)c1 | 1.6 | 4.47µM* | 0.0% | ? | 12.6µM* | 2.5%
CCN(CC)CCNC(=O)C(=O)NCC1OCCN1S(=O)(=O)c1ccc([N+](=O)[O-])cc1 (stereo not drawn) | 8.9 | 19.9% | 5.6% | -1.0% | -9.4% | 12.9%
CCN(C(=O)COC(=O)Cn1c(C)csc1=O)c1c(N)n(Cc2ccccc2)c(=O)[nH]c1=O | -28.9 | . | ? | 1.4% | . | 74.1%
CC(C)=NOc1cc(NC(=O)CCl)cc([N+](=O)[O-])c1 | 7.9 | 10µM* | 6.51µM* | ? | 7.08µM* | 9.2µM*
Cc1nc2ccccn2c1C(=O)/C=C/c1ccc(F)cc1 | 1.9 | 8.91µM* | ? | 6.5% | ? | ?
Cc1cccc(NC(=O)CN2CCN(C(=O)CN3C(=O)NC4(CCCCC4C)C3=O)CC2)c1C (stereo not drawn) | 3.5 | . | -0.8% | . | . | 1.3%
Cc1cccc(Oc2cc(NC(=O)Cn3cnc([N+](=O)[O-])n3)cc([N+](=O)[O-])c2)c1 | 12.5 | ? | 7.8% | ? | ? | -2.2%
CCOC(=O)N1CCC(N2C(=O)c3ccc(C(=O)Nc4ccc(OC)c(OC)c4)cc3C2=O)CC1 | -7.1 | 7.6% | 1.7% | 1.6% | 4.8% | -2.5%
CCCCCCCCCCCCCCCCCCOC[C@@H](O)COP(=O)([O-])OCC[N+](C)(C)C | . | 24.9% | . | . | 1.6% | .
CCC(=O)Nc1cc(SCCO)cc([N+](=O)[O-])c1 | 6.9 | ? | 5.8% | 4.6% | -0.2% | 4.3%
COc1cc(SC)ccc1C(=O)OCC(=O)NCCC1=CCCCC1 | -10.7 | . | 1.7% | -14.1% | . | -5.0%
CC(C)C1(C)NC(c2ccc3c(c2)OCO3)=CC(c2ccccc2O)N1 (stereo not drawn) | -18.3 | . | . | . | . | .
CC1CC(C)CN(S(=O)(=O)c2ccc3c(c2)CCN3C(=O)C2CC2)C1 (stereo not drawn) | -15.1 | 13.6% | 1.6% | ? | -20.2% | -4.0%
Cc1nn(-c2ccccc2)c(C)c1NC(=O)COc1ccc([N+](=O)[O-])cc1 | -7.1 | . | 25.1% | -6.3% | . | -0.6%
COCCOC(=O)c1[nH]c2c(c1C)C(=O)CC(c1ccco1)C2 (stereo not drawn) | 6.5 | -5.6% | 8.2µM* | ? | -8.2% | 1.03µM*
COc1cc(C)c(Cl)cc1S(=O)(=O)n1cnc(C)c1 | -10.8 | 2.0% | -3.1% | -23.6% | 0.7% | -3.1%
Cc1ccc(S(=O)(=O)N(C)C)cc1NC(=S)NC(C)CCC(C)C (stereo not drawn) | 14.6 | 12.6µM* | 16.2% | -3.7% | ? | ?
CC(C)[C@H](NC(=O)c1ccccc1Cl)C(=O)Nc1nc(-c2ccccn2)cs1 | -18.2 | 7.94µM* | 13.0% | ? | ? | ?
FC(F)(F)c1cccc(NC(=S)NC2CCCC2)c1 | ? | 5.01µM* | ? | 5.4% | 8.91µM* | 2.1%
CCNC(=S)NNc1nnc(-c2ccccc2)c(-c2ccccc2)n1 | -0.1 | 12.6µM* | -14.9% | 0.3% | ? | -1.7%

Screening results: PubChem BioAssay, National Center for Advancing Translational Sciences (NCATS)
